# Counter-ions that a name gives are not always drawn.
# How the values were obtained:
# Conditions in all cases: 72 h
# HCC1937 [1] = assay: relative cell viability, compound alone, vs DMSO (fraction of DMSO control); higher = less growth inhibition
# MDA-MB-231 [2] = assay: as above
# HCC1937 [3] = assay: relative cell viability, compound + RSL3, vs DMSO (fraction of DMSO control); higher = less growth inhibition
# MDA-MB-231 [4] = assay: as above
# 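Throughout, for relative cell viability, compound + RSL3, vs DMSO: breast cancer cell viability read out with the CCK-8 kit after co-treatment of each compound with the ferroptosis inducer RSL3.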
# 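Throughout, for relative cell viability, compound alone, vs DMSO: viability read out with the CCK-8 kit in 96-well plates, screening a set of 303 compounds acting on lipid metabolism targets.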
SMILES,relative cell viability (HCC1937 [1]),relative cell viability (MDA-MB-231 [2]),relative cell viability (HCC1937 [3]),relative cell viability (MDA-MB-231 [4])
CN(C(=O)n1cnc(-c2ccc[n+]([O-])c2)c1)C1CCCCC1,0.65,0.934,,
Cc1cccc(Nc2cc(Cl)nc(SCC(=O)O)n2)c1C [Pirinixic Acid] + COC(=O)c1ccc([C@H]2c3[nH]c4ccccc4c3C[C@H](C(=O)OC)N2C(=O)CCl)cc1 [RSL3],,,0.603,0.495
Cn1c2cc([S+](C)[O-])sc2c2cnn(Cc3cccc(N)c3)c(=O)c21 (centres undefined) + COC(=O)c1ccc([C@H]2c3[nH]c4ccccc4c3C[C@H](C(=O)OC)N2C(=O)CCl)cc1 [RSL3],,,0.402,0.677
C=CC[S+]([O-])C[C@H](N)C(=O)O (some centres undefined) [Alliin],1,1.04,,
COc1ccc(-c2c[nH]c3nccc(-c4ccsc4)c23)c(OC)c1 + COC(=O)c1ccc([C@H]2c3[nH]c4ccccc4c3C[C@H](C(=O)OC)N2C(=O)CCl)cc1 [RSL3],,,0.403,0.665
CC(C)[C@H](N=C(NS(=O)(=O)c1ccc(Cl)cc1)N1C[C@H](c2ccccc2)C(c2ccc(Cl)cc2)=N1)C(N)=O,0.87,0.893,,
O=C1/C(=C/c2cccs2)CC/C1=C\c1cccs1,0.766,0.84,,
CCCCCCS(=O)(=O)NC(=O)c1ccc(CSCc2ccc(-c3ccccc3)cc2)cc1,0.938,0.91,,
O=c1oc2ccccc2cc1O [3-Hydroxycoumarin] + COC(=O)c1ccc([C@H]2c3[nH]c4ccccc4c3C[C@H](C(=O)OC)N2C(=O)CCl)cc1 [RSL3],,,0.587,0.682
CC(C)(CCCCCC(O)CCCCCC(C)(C)C(=O)O)C(=O)O + COC(=O)c1ccc([C@H]2c3[nH]c4ccccc4c3C[C@H](C(=O)OC)N2C(=O)CCl)cc1 [RSL3],,,0.288,0.337
Cc1ccc(/C=C2\SC(=S)N(CCCCCC(=O)Nc3ccc(C(=O)O)c(O)c3)C2=O)cc1,1.07,0.914,,
CCCC[S+]([O-])c1sc2nc(-c3cccs3)cc(-c3ccccc3)c2c1N (centres undefined),0.85,0.806,,
C[C@H](CCOc1cccc(CC(=O)O)c1)N(Cc1cccc(C(F)(F)F)c1Cl)CC(c1ccccc1)c1ccccc1 + COC(=O)c1ccc([C@H]2c3[nH]c4ccccc4c3C[C@H](C(=O)OC)N2C(=O)CCl)cc1 [RSL3],,,0.318,0.532
Cn1nc(C(=O)N(Cc2ccccc2)Cc2ccc(C(=O)O)cc2)c2c1-c1cc(Cl)ccc1OC2 [Nidufexor],0.937,0.932,,
CCCc1c(OCCCOc2ccc(OCC(=O)O)cc2)ccc(C(C)=O)c1O,0.943,1.07,,
C[C@@H]1O[C@@H](O[C@H]2[C@H](Oc3cc(O)c4c(c3)O[C@H](c3ccc(O)cc3)CC4=O)O[C@H](CO)[C@@H](O)[C@@H]2O)[C@H](O)[C@H](O)[C@H]1O [Naringin] + COC(=O)c1ccc([C@H]2c3[nH]c4ccccc4c3C[C@H](C(=O)OC)N2C(=O)CCl)cc1 [RSL3],,,0.949,0.658
C[C@H]1N=C(N(C)C)N=C(N)N1 [Imeglimin hydrochloride],0.912,0.838,,
Cc1c2c(=O)n(-c3ccccc3Cl)[nH]c2cc(=O)n1Cc1ccccn1 + COC(=O)c1ccc([C@H]2c3[nH]c4ccccc4c3C[C@H](C(=O)OC)N2C(=O)CCl)cc1 [RSL3],,,0.452,0.626
Cc1c(C(=O)Nc2ccc(CO)cc2)nnn1Cc1ccc(Cl)c(Cl)c1 + COC(=O)c1ccc([C@H]2c3[nH]c4ccccc4c3C[C@H](C(=O)OC)N2C(=O)CCl)cc1 [RSL3],,,0.406,0.573
CC1(N)CCN(c2cnc(-c3cccc(Cl)c3Cl)c(N)n2)CC1 [SHP099 hydrochloride] + COC(=O)c1ccc([C@H]2c3[nH]c4ccccc4c3C[C@H](C(=O)OC)N2C(=O)CCl)cc1 [RSL3],,,0.397,0.628
Cc1nc2c([nH]1)c(=O)n(C)c(=O)n2Cc1ccco1 [Furafylline] + COC(=O)c1ccc([C@H]2c3[nH]c4ccccc4c3C[C@H](C(=O)OC)N2C(=O)CCl)cc1 [RSL3],,,0.399,0.596

SMILES,relative cell viability (HCC1937 [1]),relative cell viability (MDA-MB-231 [2]),relative cell viability (HCC1937 [3]),relative cell viability (MDA-MB-231 [4])
O=C(O)c1cccnc1Nc1cccc(C(F)(F)F)c1 [Niflumic acid] + COC(=O)c1ccc([C@H]2c3[nH]c4ccccc4c3C[C@H](C(=O)OC)N2C(=O)CCl)cc1 [RSL3],,,0.734,0.53
O=C(O)CC[C@H](O)C(=O)O [L-2-Hydroxyglutaric acid disodium] + COC(=O)c1ccc([C@H]2c3[nH]c4ccccc4c3C[C@H](C(=O)OC)N2C(=O)CCl)cc1 [RSL3],,,0.554,0.76
CC(C)=CCC[C@](C)(O)[C@H]1CC[C@]2(C)[C@@H]1[C@H](O)C[C@@H]1[C@@]3(C)CC[C@H](O)C(C)(C)[C@@H]3[C@@H](O)C[C@]12C [(20S)-Protopanaxatriol] + COC(=O)c1ccc([C@H]2c3[nH]c4ccccc4c3C[C@H](C(=O)OC)N2C(=O)CCl)cc1 [RSL3],,,0.762,0.672
"CCCCCCCCCCC#CC#CCCCCCCCCC(=O)O [10,12-Tricosadiynoic acid] + COC(=O)c1ccc([C@H]2c3[nH]c4ccccc4c3C[C@H](C(=O)OC)N2C(=O)CCl)cc1 [RSL3]",,,0.4,0.634
O=C(Nc1cnccc1Cl)N1CCN(Cc2ccc3c(c2)OC(F)(F)O3)CC1 + COC(=O)c1ccc([C@H]2c3[nH]c4ccccc4c3C[C@H](C(=O)OC)N2C(=O)CCl)cc1 [RSL3],,,0.338,0.568
O=C(Nc1cccnn1)N1CCC(=Cc2cccc(Oc3ccc(C(F)(F)F)cn3)c2)CC1 + COC(=O)c1ccc([C@H]2c3[nH]c4ccccc4c3C[C@H](C(=O)OC)N2C(=O)CCl)cc1 [RSL3],,,0.686,0.601
C=C1C[C@]2(O)O[C@@]3(CC2=C(C)C)[C@@H](C)CC[C@@H]13 [Isocurcumenol] + COC(=O)c1ccc([C@H]2c3[nH]c4ccccc4c3C[C@H](C(=O)OC)N2C(=O)CCl)cc1 [RSL3],,,0.612,0.568
O=C(O)/C=C/c1ccc(O)c(O)c1 [Caffeic Acid] + COC(=O)c1ccc([C@H]2c3[nH]c4ccccc4c3C[C@H](C(=O)OC)N2C(=O)CCl)cc1 [RSL3],,,0.623,0.426
CCOC(=O)N1c2ccc(C(F)(F)F)cc2[C@@H](N(Cc2cc(C(F)(F)F)cc(C(F)(F)F)c2)C(=O)OC)C[C@H]1CC [Torcetrapib] + COC(=O)c1ccc([C@H]2c3[nH]c4ccccc4c3C[C@H](C(=O)OC)N2C(=O)CCl)cc1 [RSL3],,,0.642,0.458
COc1cccc(CNc2ccc(S(=O)(=O)Nc3nc4ccccc4s3)cc2)c1O + COC(=O)c1ccc([C@H]2c3[nH]c4ccccc4c3C[C@H](C(=O)OC)N2C(=O)CCl)cc1 [RSL3],,,0.583,0.657
CC(C)OC(=O)CCC/C=C\C[C@@H]1[C@@H](CC[C@@H](O)CCc2ccccc2)[C@H](O)C[C@@H]1O [Latanoprost] + COC(=O)c1ccc([C@H]2c3[nH]c4ccccc4c3C[C@H](C(=O)OC)N2C(=O)CCl)cc1 [RSL3],,,1.03,0.597
COc1cc([C@@H]2Oc3c(O)cc([C@H]4Oc5cc(O)cc(O)c5C(=O)[C@@H]4O)cc3[C@H]2CO)ccc1O [Silychristin] + COC(=O)c1ccc([C@H]2c3[nH]c4ccccc4c3C[C@H](C(=O)OC)N2C(=O)CCl)cc1 [RSL3],,,0.567,0.66
Cc1cc([N+](=O)[O-])ccc1NS(=O)(=O)c1cc(Cl)ccc1Cl + COC(=O)c1ccc([C@H]2c3[nH]c4ccccc4c3C[C@H](C(=O)OC)N2C(=O)CCl)cc1 [RSL3],,,0.264,0.515
C=C(C)[C@@H]1CC[C@]2(CO)CC[C@]3(C)[C@H](CC[C@@H]4[C@@]5(C)CC[C@H](O)C(C)(C)[C@@H]5CC[C@]43C)[C@@H]12 [Betulin] + COC(=O)c1ccc([C@H]2c3[nH]c4ccccc4c3C[C@H](C(=O)OC)N2C(=O)CCl)cc1 [RSL3],,,0.619,0.453
O=C(O)C(O)Cc1ccc(O)c(O)c1 (centres undefined) [Sodium Danshensu] + COC(=O)c1ccc([C@H]2c3[nH]c4ccccc4c3C[C@H](C(=O)OC)N2C(=O)CCl)cc1 [RSL3],,,0.631,0.545
O=C(O)c1c[nH]c2cc(Cl)c(-c3ccc(C4(O)CCC4)cc3)cc12 + COC(=O)c1ccc([C@H]2c3[nH]c4ccccc4c3C[C@H](C(=O)OC)N2C(=O)CCl)cc1 [RSL3],,,0.572,0.572
COc1cccc(-n2c(=O)[nH]c3cc(Cl)n(-c4ccc(-c5cccc(OC)c5O)cc4)c3c2=O)c1 + COC(=O)c1ccc([C@H]2c3[nH]c4ccccc4c3C[C@H](C(=O)OC)N2C(=O)CCl)cc1 [RSL3],,,0.395,0.572
O=C(Nc1ccc(C(O)(C(F)(F)F)C(F)(F)F)cc1)c1ccccc1Cl + COC(=O)c1ccc([C@H]2c3[nH]c4ccccc4c3C[C@H](C(=O)OC)N2C(=O)CCl)cc1 [RSL3],,,0.489,0.616
O=C(O)c1cc2c(Cl)c(N3CCN(S(=O)(=O)c4c(Cl)cccc4Cl)CC3)ccc2o1 [Vonafexor] + COC(=O)c1ccc([C@H]2c3[nH]c4ccccc4c3C[C@H](C(=O)OC)N2C(=O)CCl)cc1 [RSL3],,,0.514,0.745
COC(=O)c1cc(Cl)c(O)c(S(=O)(=O)Nc2cc(-c3ccccc3)c(F)cc2F)c1 + COC(=O)c1ccc([C@H]2c3[nH]c4ccccc4c3C[C@H](C(=O)OC)N2C(=O)CCl)cc1 [RSL3],,,0.45,0.573
C[C@@H]1OCC2(CCN(c3cnc(Sc4ccnc(N)c4Cl)c(N)n3)CC2)[C@@H]1N + COC(=O)c1ccc([C@H]2c3[nH]c4ccccc4c3C[C@H](C(=O)OC)N2C(=O)CCl)cc1 [RSL3],,,0.378,0.71
